# Compounds with a hit are over-represented: about 21% of the library has one in this group of screens.
# Pf growth 48h = P. falciparum growth inhibition at 48 hours (one generation); P. falciparum luciferase growth in erythrocytes, 48 h; Potency, µM (top dose mostly 28.7 µM), without a hit: top-dose activity change, negative = inhibition, hits mostly inhibitors; hit rate 5.9% among 310,000; AID 504832; also: potency is read from the fitted curve at half-maximal effect; % is scaled to controls: 0 for no effect and ±100 for the full control effect
#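 Parasite viability was followed by luminescence of a genomically integrated firefly luciferase. Cultures held 0.1% parasitemia at 2% hematocrit (final), incubated under 5% CO2 at 37 C.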
# HCMV antiviral = inhibitors of human cytomegalovirus; HFF cells, HCMV-luciferase reporter, 72 h; stronger effect = lower value; activity change, negative = inhibition, % at 57.5 µM; hit rate 4.5% among 410,000; AID 1259415; in the data active = activity change below about -60%; inconclusive = no clear call, values can overlap the other calls; inactive = above about -39%; also: % is scaled to controls: 0 for no effect and ±100 for the full control effect
#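 Steps: HFFs plated, 16 h 37C; compounds added; HCMV-luciferase added to MOI 1 PFU/cell; 72 h 37C; OneGlo reagent, 5 min room temperature; luminescence read, normalized to controls.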
# Pf growth 96h = P. falciparum growth inhibition at 96 hour, primary screen for plastid delayed-death inhibitors; P. falciparum luciferase reporter growth, 96 h; hit rate 6.9% among 320,000; Potency, µM (top dose mostly 28.7 µM), inactives show at the top dose activity change, negative = inhibition, usual class: inhibitors; also: potency is read from the fitted curve at half-maximal effect; % is scaled to controls: 0 for no effect and ±100 for the full control effect
#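 Two-generation exposure (96 h) targets delayed-death phenotype. Reporter parasites carrying integrated firefly luciferase, in red cells at 2% hematocrit and 0.05% parasitemia final, kept at 37 C, 5% CO2; luminescence loss indicates inhibition.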
# Shiga inhibitor = inhibitors of Shiga toxin in Vero cells | Vero cells, Shiga toxin protein synthesis inhibition reporter | inhibition, % at 38.7 µM | hit rate 9.2% among 290,000; in the data active = inhibition mostly above about 28%, no sharp cut-off; inactive = mostly below about 43%; also: 0% is about no effect
# CHX counter = affects cycloheximide protein synthesis inhibition readout, counter-screen; AID 2314; hit rate 12% among 300,000; cell reporter, cycloheximide protein synthesis inhibition counterscreen; max response, %; in the data active = max response mostly above about 13%, no sharp cut-off; inactive = mostly below about 14%; also: read at 38.3 µM for the half of the compounds with a filed dose; 0% is about no effect
# HCV inhibitor = blocks hepatitis C virus | Huh7.5.1 HCVcc-Cre infection, luciferase reporter, 44 h | AID 651820 | Potency, µM (doses to about 41.8 µM), inactives show at the highest dose activity change, negative = inhibition, actives largely listed as inhibitors | hit rate 3.4% among 340,000; also: potency is read from the fitted curve at half-maximal effect; % is scaled to controls: 0 for no effect and ±100 for the full control effect
#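 Antiviral activity was scored by luciferase reporter output from cells infected with HCVcc-Cre (~0.5 moi) in presence of compound, 44 h infection period, cells seeded 1,000/well 4 h prior.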
# Active calls of the source: *; i = inactive; ? = inconclusive; . = no result shown; [ ] = dose if it differs, or a comment. Unless noted, calls follow the shape of the dose curve; as a rule, active = well fitted inhibition curve with a large enough effect; inconclusive = small, poorly fitted or top-dose-only effect, or another doubt; inactive = no such curve, though single readings can be large or run the other way.
SMILES,Pf growth 48h,HCMV antiviral,Pf growth 96h,Shiga inhibitor,CHX counter,HCV inhibitor
O=C1C(=O)c2ccc(-c3ccccc3)cc2-c2ccccc21,10.4µM*,-99.0*,3.7µM*,10.7,-1.3,4.47µM*
CCOc1ccc(CCNC(=O)COC(=O)Cc2ccc(OC)c(OC)c2)cc1OCC,?,-19.8,1.9%,.,.,-4.0%
Cc1nn2c(NC(C)C)c3c(nc2c1-c1ccccc1)CCC3,?,-24.2,?,0.9,-2.2,-28.2%
COc1cccc(/C=N/Nc2nnc(C)n2N)c1O,-26.3%,8.5,7.6%,18.8,17.4,16.3%
Cn1c(-c2ccc(F)cc2)cnc1SCC(=O)Nc1ccccc1N1CCOCC1,-38.6%,97.7,.,56.0*,27.2*,?
O=C(Nc1ccccc1F)Nc1ccccc1N1CCCCC1,?,-83.1*,?,11.2,10.0*,14.1µM*
CCC(=O)N1CCc2cc(S(=O)(=O)NC(C(=O)NCc3ccccc3Cl)C(C)C)ccc21 (stereo not drawn),.,-8.2,.,.,.,.
Cc1ccc(CSC2=Nc3ccccc3C3=NC(CC(=O)NCc4cccs4)C(=O)N23)c(C)c1 (stereo not drawn),.,19.1,.,.,.,.
CC(C)C[C@@H](CN=[N+]=[N-])N1CCN(C)CCC1=O,9.1%,-62.5*,14.7µM*,-4.5,-0.9,7.3%
CCCCC(=O)OCC(=O)c1[nH]c(C)c(C(C)=O)c1C,-16.2%,-3.5,?,65.7*,38.6*,1.1%
Cc1c(Cl)cccc1Nc1nn2c(=O)c3ccc(C(=O)N(C)Cc4ccccc4)cc3nc2s1,.,1.4,.,.,.,.
COn1c(-c2ccc(Cl)cc2)nc2ncccc21,59.5%,3.3,61.9%,60.1*,49.5*,0.4%
COc1ccc(NC(=O)Cn2c(=O)n(-c3cc(C)cc(C)c3)c(=O)c3oc4ccccc4c32)cc1OC,.,-83.5*,.,.,.,.
CC(C)c1ccc(/C=C2\SC(=O)N(CC(=O)NC3CCS(=O)(=O)C3)C2=O)cc1 (stereo not drawn),83.9%,9.6,47.3%,76.0*,35.9*,?
Cc1ccc(NC(=O)Cn2c(=O)n(CCc3ccccc3)c(=O)c3sc4ccccc4c32)cc1C,.,15.2,.,.,.,.
Cc1cccc(Cn2cc(S(=O)(=O)c3cccc(Cl)c3)c(=O)c3cc(F)c(N4CCOCC4)cc32)c1,.,-3.1,.,.,.,.
CC1SC(c2ccc(F)cc2)N(CCc2ccccc2)C1=O (stereo not drawn),-25.8%[0.00184 µM],-1.7,-3.7%,42.0*,24.1*,0.8%
O=C(O)c1cccc(CSc2nnc(-c3ccco3)o2)c1,.,11.8,41.5%,20.9,9.1,15.1%
O=C(Cc1ccccc1[N+](=O)[O-])NCCC1=CCCCC1,9.6%,49.8,?,61.1*,25.7*,17.8%
COc1ccc(C(=O)Nc2ccccc2N2CCN(C(=O)c3ccccc3)CC2)cc1Br,2.08µM*,-6.8,?,-6.7,-0.6,10µM*
O=C(/C=C/c1ccccc1O)c1ccccc1,.,3.9,.,.,.,13.2%
CCOc1ccc(NC(c2ccccc2)P(=O)(OC)OC)cc1 (stereo not drawn),52.1%,18.0,?,25.7*,11.9,7.0%
Cc1cc(C)nc(Sc2ncnc(N)c2[N+](=O)[O-])n1,?,?,-2.4%,-12.5,1.3,22.4µM*
CC(=O)c1c(C)[nH]c(C(=O)Nc2ccc(Cl)cc2F)c1C,63.1%,42.0,20.5%,115.7*,31.6*,-20.5%
CC1=NN(C(=O)c2c(Br)cnn2C)C(O)(C(F)(F)F)C1 (stereo not drawn),?,8.4,?,-4.4,0.5,16.2%
SMILES,Pf growth 48h,HCMV antiviral,Pf growth 96h,Shiga inhibitor,CHX counter,HCV inhibitor
Cc1cccc(C)c1OCc1cc(C(=O)NCC2CCCCC2)no1,7.8%,?,21.5%,-5.1,-3.4,2.5%
CCc1ccc2[nH]c(=O)c(CN(CCCN3CCOCC3)C(=O)Nc3ccc(F)cc3)cc2c1,?,11.3,-2.2%,-14.3,2.0,?
O=C(NCc1ccco1)c1ccc(Cl)c(S(=O)(=O)N2CCOCC2)c1,2.33µM*,6.1,.,13.6,9.6,5.6%
COc1cc(/C=N/Nc2ccc(C(=O)O)cc2)ccc1O,i,99.0,22.6%,-8.2,5.3,-5.2%
CC(C)(C)OC(=O)N1C=CCC1CN1C(=O)COCC1=O (stereo not drawn),.,.,.,17.3,10.1,.
Cc1ccc(Cn2c(=N)n(CC(=O)c3ccc([N+](=O)[O-])cc3)c3ccccc32)cc1,?,-92.4*,?,12.5,-1.3,?
C=C1C(=O)C=C[C@]2(C)C[C@@H]3OC(=O)[C@](C)(O)[C@H]3C[C@@H]12,11.7µM*,-98.0*,14.7µM*,62.9*,34.5*,?
Cc1nn2c(NCCCN(C)C)c3c(nc2c1-c1ccccc1)CCC3,.,-13.3,10.4µM*,-22.4,-3.5,?
C/C(=N/Nc1ccccc1C(=O)O)c1cccs1,6.3%,67.8,?,28.0,19.6*,17.1%
COc1ccc(Cl)cc1-c1nc(-c2ccc(NC(=O)c3cccs3)cc2)no1,0.0%,.,21.8%,34.3*,85.2*,?
COP(=O)(OC)C(Nc1ccc(C)cc1)c1ccc([N+](=O)[O-])cc1 (stereo not drawn),40.6%,139.2,24.2%,24.6*,44.0*,12.3%
Cn1c(=O)c(C(=O)CSc2nnc(Nc3ccccc3)s2)c(N)n(Cc2ccccc2)c1=O,?,-2.3,.,-16.7,-4.9,?
Cc1cccc(C)c1NC(=O)CNC(=O)c1ccc(COc2ccccc2)o1,-6.0%,0.0,39.2%,.,.,-1.3%
CCOC(=O)c1cccn1C1C(=O)N(Cc2ccc(C(F)(F)F)cc2)c2ccccc21 (stereo not drawn),.,-5.3,.,.,.,.
CCCCc1cc(=O)oc2cc(OCC(=O)N(CC)CC)ccc12,?,-26.6,.,-6.4,0.9,-21.8%
C/C(=N\Nc1ccc(Cl)c(C(=O)O)c1)c1cccs1,?,?,7.1%,90.2*,32.0*,1.6%
Cc1ccc(S(=O)(=O)N2CCN(c3nc(CN4CCCC4)nc4sc(C)c(C)c34)CC2)cc1,4.65µM*,0.0,?,.,.,?
COc1cc(Nc2cc3c(cn2)cc(-c2cnn(C)c2)n3Cc2ccccc2)cc(OC)c1OC,.,-74.5*,.,.,.,.
CCn1c(C)cc(/C=C2/NC(=O)N(Cc3ccccc3F)C2=O)c1C,11.7µM*,-6.4,9.28µM*,-14.9,-2.8,?
NC1=NC(=O)C(Cc2ccc(Br)cc2)S1 (stereo not drawn),17.3%,0.0,-5.6%,-7.2,-3.3,8.2%
CCCC(=O)N(Cc1cc2cccc(C)c2[nH]c1=O)c1ccccc1OC,11.7µM*,-31.8,-13.3%,5.6,2.3,-28.6%
CCOc1c(C)cnc2c1c(=O)n(CC(=O)NCC1CCCO1)c(=O)n2C (stereo not drawn),0.7%,-22.5,10.9%,.,.,17.4%
O=C(O)CN(CC(=O)O)CC(=O)O,.,-20.6,.,.,.,17.8%
CCCC(=O)C1=C(O)C(C(=O)OC)C(C)(C)CC1=Nc1ccc(N)cc1 (stereo not drawn),?,18.7,?,16.1,-1.1,12.6%
COc1cc(NC(=O)CCS(=O)(=O)c2ccc3c(c2)oc(=O)n3C)cc(OC)c1OC,-28.7%,-10.1,2.33µM*,-6.6,1.3,2.5%
